Screening results (PubChem)
Compounds with a hit are over-represented: about 3.6% of the library has one in this group of screens.
HTT-AS promoter: HTT-AS promoter activation | HEK293 HTT-AS promoter firefly luciferase reporter, 24 h; response scale: percent change from vehicle, -100% = no light | Potency, µM (top dose mostly 57.5 µM), without a hit: at the highest dose activity change, positive = activation, most hits filed as activators | actives 0.24% (n = 48,000); also: nearly all actives have a fitted effect of over 55% in size
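Quantitative HTS used concentration series of up to 57.5 uM final on HEK293 luciferase reporter cells, 24 h at 37 degrees C. Readout was Dual-Glo firefly luminescence.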
OvCa metastasis: ovarian cancer metastasis inhibition, 3D TME model | SKOV3ip1-GFP adhesion/invasion on 3D omental model, fluorescence | Potency, µM (series often up to 45.8 µM), inactives show at the highest dose activity change, negative = inhibition, most hits filed as inhibitors | actives 0.1% (n = 46,000) | AID 1963576;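 also: plate controls were DMSO wells for no effect and tomatine positive control wells for full effect; nearly all actives have a fitted effect of over 65% in size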
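Primary human omental fibroblast/mesothelial 3D culture pre-formed 48 h. SKOV3ip1-GFP cells added with compounds (0.36-46 umol/L), incubated 2 h RT/16 h 37 C, fixed; GFP cells quantified at 488/509 nm.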
PMP22 txn prim: PMP22 gene transcription modulation. S16 Pmp22-F2sN Schwann cells, FLuc/NLuc coincidence luminescence, 24 h. Potency, µM (doses to about 57.5 µM), for the others: at the highest dose activity change, negative = inhibition, hits mostly inhibitors. actives 2% (n = 43,000); active = clear falling dose curves in both reporters; inconclusive = both reporters move, but less clearly or upward; inactive = either reporter flat; the % is the NLuc reporter signal; also: % is scaled to controls: 0 for no effect and ±100 for the full control effect
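S16 Schwann cells carrying FLuc/NLuc coincidence reporter in the Pmp22 3' UTR treated with compound 24 h at 37C; FLuc then NLuc luminescence read sequentially by dual-luciferase reagents.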
S16 viability: cytotoxicity in S16 Pmp22-F2sN Schwann cells; S16 Pmp22-F2sN Schwann cells viability, CellTiter-Glo, 24 h; Potency, µM (series often up to 57.5 µM), inactives show at the highest dose activity change, negative = cytotoxicity, most hits filed as cytotoxic; actives 0.48% (n = 43,000); AID 1508642; also: % is scaled to controls: 0 for no effect and ±100 for the full control effect; nearly all actives have a fitted effect of over 65% in size
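Viability was measured by CellTiter-Glo luminescence (15 min, room temperature). This followed 24 h at 37 °C of compound exposure (23 nL pin transfer) in S16 Pmp22-F2sN Schwann cells, 500-1,000 per well.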
pS6 MEF inh: mTORC1 pathway inhibition measured by phospho-rpS6; actives 0.78% (n = 44,000); Potency, µM (titrated, usually from 38.3 µM), for the others: top-dose activity change, negative = inhibition, actives largely listed as inhibitors; Tsc2-/- p53-/- MEF, phospho-rpS6 immunofluorescence/PI, 24 h;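 also: plate controls were DMSO for no effect and rapamycin for full effect; nearly all actives have a fitted effect of over 50% in size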
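Readout is phospho-S6 Alexa 488 signal normalized to PI per well, reported as % active cells with thresholds set from rapamycin (7.5 nM) and DMSO controls. Cells: Tsc2-/-, p53-/- MEFs, 24 hrs compound at 37 C; PI cell number serves as viability.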
HTT promoter inh: HTT promoter inhibition. HEK293 HTT promoter firefly luciferase reporter, 24 h. Potency, µM (doses to about 57.5 µM), for inactives: at the top dose activity change, negative = inhibition, hits mostly inhibitors. actives 0.93% (n = 48,000). AID 1508623; also: nearly all actives have a fitted effect of over 50% in size
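Firefly luciferase readout (Dual-Glo, 10 min RT) after 24 h, 37 °C compound exposure (final up to 57.5 uM) of HEK293 reporter cells cultured 24 h beforehand; PTC124 at 50 uM final as control inhibitor; activity scaled vehicle 0%, zero RLU -100%.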
The depositor's hits bear a star; i = inactive; ? = inconclusive; nt = no result shown. Unless noted, calls follow the shape of the dose curve; as a rule, active = well fitted curve in the direction sought with a large enough effect; inconclusive = small, poorly fitted or top-dose-only effect, or another doubt; inactive = no such curve, though single readings can be large; an effect the other way counts as inactive or inconclusive. Potency is read from the fitted curve at half-maximal effect.

SMILES	HTT-AS promoter	OvCa metastasis	PMP22 txn prim	S16 viability	pS6 MEF inh	HTT promoter inh
COc1cc(C)c(Sc2cnc(NC(=O)c3ccc(CNC(C)C(C)(C)C)cc3)s2)cc1C(=O)N1CCN(C(C)=O)CC1 (centres undefined)	-8.5%	19.0%	nt	nt	nt	-23.5%
O=C(c1cncc(Br)c1)N1CCC(N2CCCC2)CC1	-0.6%	3.6%	nt	nt	nt	5.6%
CCN1CCC(N(Cc2ccc(F)cc2)C(=O)Nc2ccc(C)c(F)c2)CC1	-8.0%	-19.1%	17.1%	7.9%	16.5µM*	-9.6%
COc1ccc(OC)c(NC(=O)c2nc(S(=O)(=O)Cc3ccc(F)cc3)ncc2Cl)c1	-94.0%	6.31µM*	?	4.47µM*	2.93µM*	?
O=C(O)c1ccc(O)c2ncc(N3CCOCC3)cc12	-2.5%	4.3%	nt	nt	nt	-13.6%
Cc1nc2cccnc2n1-c1cccc(C(=O)N2CCN(c3ccc(Cl)cc3)CC2)c1	-45.5%	-9.7%	15.6µM*	?	-14.7%	10µM*
CC(=O)N1c2c(cc(Br)cc2S(=O)(=O)Nc2ccccc2C)CC1C (centres undefined)	-25.5%	i	?	5.7%	-1.3%	-23.2%
O=C(Nc1ccc(C(F)(F)F)cc1)c1cc(S(=O)(=O)NC2CCCCC2)ccc1F	-39.1%	?	?	?	?	?
Cc1ccc(Cl)cc1NC(=O)CN1C(=O)c2cccc3cccc1c23	-22.3%	4.7%	?	9.5%	-5.4%	-7.6%
COc1ccc(CNC(=O)c2ccc3c(c2)N=C(C)c2c(C)ccc(C)c2S3)cc1	-45.0%	-1.3%	?	14.5%	1.0%	?
CCCCn1c(=O)n(Cc2ccccc2F)c(=O)c2[nH]c(Cc3ccc(NC(C)=O)cc3)nc21	-25.8%	-22.4%	nt	nt	nt	?
O=c1[nH]c(-c2ccc(C(F)(F)F)cc2)nc2c1CSCC2	-4.6%	-15.6%	nt	nt	nt	-1.0%
CCCCN(C)C(=O)C1CCCN(c2ncnc3onc(C)c23)C1 (centres undefined)	-45.3%	0.7%	?	-23.7%	-7.9%	1.78µM*
CCCSc1ncc(Cl)c(C(=O)Nc2ccc(S(=O)(=O)N(C)c3ccccc3)cc2)n1	-37.3%	-5.2%	?	-8.4%	-5.4%	?
COc1cc(C(=O)Nc2sc3c(c2C#N)CCCC3)c(Br)c(OC)c1OC	-33.2%	-9.2%	13.4µM*	?	7.4%	-7.7%
CC1CCN(S(=O)(=O)c2ccc3c(c2)oc(=O)n3CC(=O)NC(C)c2ccccc2)CC1 (centres undefined)	-34.5%	2.5%	?	?	-10.3%	14.1µM*
CCc1ccc(NC(=O)c2ccc(F)c(S(=O)(=O)N3CCC4(CC3)OCCO4)c2)cc1	-24.8%	15.9%	?	-17.3%	-11.8%	15.8µM*
CCc1nc(C)cn1S(=O)(=O)c1ccc(Cl)c(Cl)c1OC	-89.3%	i	?	-7.2%	-16.7%	12.6µM*
CC=CC(=O)N(CC)c1ccccc1C	-39.6%	5.4%	nt	nt	nt	-9.6%
Cc1ccc(NC(=O)c2c(C)oc3ccc(O)c(CN(C)Cc4ccccc4)c23)c(C)c1	-24.6%	?	?	-26.7%	14.7µM*	-23.1%
COc1cccc(NC(=O)CSc2nnc(-c3cccs3)o2)c1	?	-21.9%	11.9%	8.8%	-22.1%	71.1%
CS(=O)(=O)c1ncc(Cl)c(C(=O)Nc2c(C(=O)Nc3ccccc3)oc3ccccc23)n1	-3.5%	-6.0%	?	?	4.0%	-12.8%
Cc1ccc2oc(-c3ccc(C)c(NC(=O)C(C)(C)Oc4ccc(Cl)cc4)c3)nc2c1	10µM*	-29.0%	-6.9%	7.5%	11.7%	48.9%
CC(C)(Cc1ccc2ccccc2c1)NC[C@@H](O)COc1cccc(Cl)c1C#N	4.3%	?	nt	nt	nt	8.1%
COc1ccc2[nH]cc(CCN=C(NC(=O)c3ccccc3OC)Nc3nc(C)cc(C)n3)c2c1	-51.3%	-3.3%	13.9µM*	?	-10.8%	?
SMILES	HTT-AS promoter	OvCa metastasis	PMP22 txn prim	S16 viability	pS6 MEF inh	HTT promoter inh
Cc1cccc(CCNC(=O)c2c[nH]c3ccc(S(=O)(=O)Nc4ccccc4F)cc3c2=O)c1	-46.0%	i	?	-1.1%	0.6%	22.4µM*
OC[C@H]1O[C@@H](n2cnc3c2NC=NC[C@@H]3O)C[C@H]1O	-21.1%	4.7%	nt	nt	nt	-8.5%
CCN1CCN(c2cc(C)c3cc(NC(=O)/C=C/c4ccc(OCCC(C)C)cc4)ccc3n2)CC1	-12.0%	-21.2%	?	?	4.14µM*	-4.1%
Cc1ccc(NCc2cc3cc4c(cc3n(CC(=O)Nc3ccc(F)cc3F)c2=O)OCCO4)cc1	-3.0%	18.2%	?	11.1%	?	-22.8%
Clc1ccc(N2CCN(c3ncnc4c3nc3n4CCCC3)CC2)cc1	-89.9%	0.9%	14.1µM*	?	-5.9%	1.41µM*
CCS(=O)(=O)c1ncc(Cl)c(C(=O)Nc2ccccc2)n1	-93.5%	?	2.24µM*	6.31µM*	1.85µM*	?
Cc1ccc(C)c(NC(=O)Cn2nnc(C(=O)NCc3ccccc3Cl)c2N)c1	-9.1%	?	?	14.1µM*	-3.8%	?
CCOC(=O)Oc1ccc(CCNC(=O)[C@H](CCSC)NC(C)=O)cc1OC(=O)OCC	-1.6%	nt	nt	nt	nt	0.5%
CCOc1ccccc1NC(=O)N(Cc1ccc(F)cc1)C1CCN(CC)CC1	-11.5%	-9.0%	-10.5%	11.0%	14.7µM*	-9.4%
COC(=O)CSc1nnc(-c2cccc(O)c2)o1	-2.7%	-1.7%	-6.3%	11.1%	-1.0%	-0.6%
CN(C)Cc1c(C(=O)NCCOc2ccc(C(=O)NO)cc2)oc2ccccc12	?	-11.3%	nt	nt	nt	277.9%
CCCCCOC(=O)Nc1nc(=O)n([C@@H]2O[C@H](C)[C@@H](O)C2O)cc1F (some centres undefined)	9.8%	4.7%	nt	nt	nt	-2.6%
COc1ccc(CNc2oc(-c3ccc(COc4ccc(Cl)cc4)o3)nc2C#N)cc1	-60.4%	1.3%	-23.7%	3.6%	0.0%	22.4µM*
